A selection: hits, their analogues and other compounds. The true share with any hit is near 1.2%.
Neddyl block = inhibitors of cullin neddylation, primary screen, biochemical, TR-FRET, uHTS, NAE and Ubc12 | NEDD8-conjugating enzyme Ubc12 (Homo sapiens) + NEDD8-activating enzyme E1 regulatory … | actives 0.58% (n = 360,000) | AID 651699, 2012 | inhibition, % at 25 µM; in the data active = inhibition above about 36%
NOD2 RIPK2 PPI = NOD2-RIPK2 binding disruptors in cells, primary screen, fluorescence, CHO cells, BLA complementation | inhibition, % at 4.98 µM | CCF4 ratio | actives 0.38% (n = 360,000) | Receptor-interacting serine/threonine-protein kinase 2 (Homo sapiens), O43353; in the data active = inhibition above about 21%
GC-A act = GC-A stimulated cGMP production enhancers – HEK293 GC-A cells, cGMP TR-FRET, EC30 ANP, primary screen | Atrial natriuretic peptide receptor 1 (Homo sapiens), P16066 | 0% at EC30 ANP, 100% saturating ANP | actives 0.14% (n = 370,000) | activation, % at 10 µM; in the data active = activation above about 40%
TLR4 MyD88 comp = inhibitors of TLR4-MyD88 association in cells, primary screen, cell-based, HeLa CL3-4, BLA complementation, FRET ratio. HeLa CL3-4 TLR4/MyD88 BLA complementation. inhibition, % at 8.4 µM. actives 0.18% (n = 200,000). AID 861, 2007. Toll-like receptor 4 (Homo sapiens) + Myeloid differentiation primary response protein …; in the data active = inhibition above about 25%
TLR9-MyD88 block = inhibitors of TLR9-MyD88 association in cells, primary screen, cell-based, CHO, BLA complementation, fluorescence. Toll-like receptor 9 (Homo sapiens) + Myeloid differentiation primary response protein …. CCF4 FRET ratio. inhibition, % at 4.98 µM. actives 0.21% (n = 340,000). AID 504734, 2011;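 active = inhibition above the mean over all tested compounds plus 3 SD, cut at about 21% in these data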
NPR2 activator = human GC-B receptor activators, primary screen, HEK293 GC-B cells, cGMP TR-FRET, EC30 CNP | actives 0.11% (n = 370,000) | activation, % at 10 µM | Atrial natriuretic peptide receptor 2 (Homo sapiens), P20594 | 0% at EC30 CNP, 100% saturating CNP;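 active = activation at 10 µM reaching about 35% in either raw or pattern-adjusted values, limit read from the data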
Target sequence (P20594 whole entry, looked up): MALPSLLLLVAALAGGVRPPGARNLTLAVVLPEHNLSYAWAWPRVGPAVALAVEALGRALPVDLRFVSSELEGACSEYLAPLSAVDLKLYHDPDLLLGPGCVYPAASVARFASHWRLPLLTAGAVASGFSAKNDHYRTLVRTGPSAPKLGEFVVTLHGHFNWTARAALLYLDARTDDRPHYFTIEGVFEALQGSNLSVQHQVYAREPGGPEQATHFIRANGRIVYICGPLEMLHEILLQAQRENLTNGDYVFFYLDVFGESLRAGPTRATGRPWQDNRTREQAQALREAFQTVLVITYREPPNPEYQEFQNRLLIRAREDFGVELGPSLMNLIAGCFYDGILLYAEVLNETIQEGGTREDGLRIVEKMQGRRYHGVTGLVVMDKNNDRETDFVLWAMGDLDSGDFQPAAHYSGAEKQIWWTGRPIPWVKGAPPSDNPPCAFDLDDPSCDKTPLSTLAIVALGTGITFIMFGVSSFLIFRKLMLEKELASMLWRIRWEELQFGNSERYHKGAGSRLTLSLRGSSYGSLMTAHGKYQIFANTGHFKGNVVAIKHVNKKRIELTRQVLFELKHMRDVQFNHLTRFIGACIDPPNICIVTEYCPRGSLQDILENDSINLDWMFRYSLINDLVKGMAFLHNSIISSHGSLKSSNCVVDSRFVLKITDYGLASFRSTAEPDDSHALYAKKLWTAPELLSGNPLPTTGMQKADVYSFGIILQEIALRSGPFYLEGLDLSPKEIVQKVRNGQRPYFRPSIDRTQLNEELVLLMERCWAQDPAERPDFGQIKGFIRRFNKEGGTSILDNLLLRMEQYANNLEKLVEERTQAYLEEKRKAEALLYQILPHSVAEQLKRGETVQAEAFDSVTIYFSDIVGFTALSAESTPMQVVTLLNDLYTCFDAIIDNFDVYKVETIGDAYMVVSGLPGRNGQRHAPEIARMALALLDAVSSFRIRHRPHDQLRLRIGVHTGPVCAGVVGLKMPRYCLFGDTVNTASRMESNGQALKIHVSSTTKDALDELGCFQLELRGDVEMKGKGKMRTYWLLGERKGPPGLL
Hits are given with their value; - = inactive; . = no result given.

SMILES | Neddyl block | NOD2 RIPK2 PPI | GC-A act | TLR4 MyD88 comp | TLR9-MyD88 block | NPR2 activator
CCOc1cc(C(=O)OCC(=O)Nc2c(C)cccc2C)ccc1OCC(=O)N1CCOCC1 | - | - | - | - | - | -
CC(=O)C1=C(C)NC(SCC(=O)c2cc(Cl)ccc2Cl)=C(C#N)C1c1ccco1 (configuration not stated) | - | 21 | - | - | - | -
CC1(Cc2ccc(C(F)(F)F)nc2)C(=O)Nc2cc(-c3ccccc3Cl)ccc21 (configuration not stated) | - | - | 42 | . | . | -
COc1cc2ccccc2cc1C(=O)Nc1sc2c(c1C(N)=O)CCN(C(C)C)C2 | 50 | - | - | . | - | -
N#Cc1ccc(-c2cccnc2)nc1SCc1ccc(Cl)cc1Cl | - | - | - | - | - | 42.0
C#CCNC(=O)C[C@@H]1C(=O)N(CC=C)C2=CCCCC[C@]21C(=O)OC | . | . | - | . | . | -
CCC(C)c1ccc(NC(=O)CSc2nnc(-c3cccc(C)c3)n2C)cc1 (configuration not stated) | . | . | - | . | . | -
O=C(CN1c2cccc3cccc(c23)S1(=O)=O)NC1CCCCC1 | - | - | - | . | - | -
COc1ccc2nc(-c3ccccn3)[nH]c2c1 | 43.3 | - | - | . | - | -
Cc1cccc(C2CC3(CC(C)(C)NC(=S)N3)Oc3cc(O)ccc32)c1 (configuration not stated) | - | - | - | - | . | -
C#CCN(C[C@@H]1[C@@H](OC(=O)NCc2ccccc2F)[C@@H](OC(=O)NCc2ccccc2F)Cn2c(=O)n(CCCCCC)c(=O)n21)S(=O)(=O)c1ccc(C)cc1 | - | - | - | . | - | -
Cc1ccc(S(=O)(=O)N2CCCC(C(=O)NCCN3CCC(Cc4ccccc4)CC3)C2)cc1 (configuration not stated) | . | . | - | . | . | -
c1ccc(-c2nc(N3CCCC3)nc3ccccc23)cc1 | - | - | - | - | - | -
CCCCn1cnc2c(=S)nc(N)[nH]c21 | - | - | 79.1 | . | - | 79.5
CC(C)[C@H]1/C(=C/C2CC2)N2C(=O)C[C@@H](c3ccccc3)N=C2N1Cc1ccc2c(c1)OCO2 | . | . | - | . | . | -
Cc1ccc(-c2nnc3n2N=C(c2ccc(-c4ccccc4)cc2)CS3)cc1 | . | . | - | . | . | -
CCc1cc(=O)oc2cc(OC(=O)CN3C(=O)NC4(CCCC4)C3=O)ccc12 | . | - | - | . | - | -
Oc1c(C(c2ccccc2)N2CCOCC2)ccc2ccccc12 (configuration not stated) | 41.5 | - | - | . | - | -
CCc1ccc(-c2ccc3nnc(SCC(=O)NCC4CCCO4)n3n2)cc1 (configuration not stated) | 59 | - | - | . | - | -
O=C(CN1c2cccc3cccc(c23)S1(=O)=O)N1CCOCC1 | 47 | - | - | - | - | -
CCCCOc1ccc(C(=O)NCC(=O)OC2CCOC2=O)cc1 (configuration not stated) | - | - | 57.2 | - | - | -
C=CCNC(=S)N1C[C@H]2CON(C)[C@H]2C[C@H]1c1ccccc1Br | . | . | - | . | . | -
Cc1ccc(/C=N\NC(=O)CC(=O)NCCc2ccccc2)cc1 | - | - | - | . | - | -
C[C@@H]1[C@@H](O)C[C@@]2(C[C@H](O)c3ccccc3O2)O[C@H]1c1ccccc1 | . | . | - | . | . | -
O=C(CN1C(=O)c2ccccc2S1(=O)=O)Nc1ccccc1C(=O)NCc1ccco1 | - | - | - | - | - | -
SMILES | Neddyl block | NOD2 RIPK2 PPI | GC-A act | TLR4 MyD88 comp | TLR9-MyD88 block | NPR2 activator
Cc1ccc(/C=C2/NC(=O)N(Cc3ccccc3F)C2=O)o1 | - | - | 60.2 | - | - | 42.1
CCOc1ccc2nc(N(CCN(C)C)C(=O)/C=C/c3cccs3)sc2c1 | - | - | . | . | - | .
Cc1cc(C)c(C)c(S(=O)(=O)N[C@@H](C)C(=O)OCC(=O)NC2CCCC(C)C2C)c1C (some centres not stated) | - | - | - | . | - | -
CCn1nc(C)c(/C=N/NC(=O)c2ccc3c(c2)c(C)c(C)n3Cc2ccccc2)c1C | 40 | - | - | - | - | -
CC1(C)Oc2ccc3ccc(=O)oc3c2CC1O (configuration not stated) | 55 | - | - | . | - | -
CCOc1ccc(-c2ccc(SCC(=O)NCC3CCCO3)nn2)cc1 (configuration not stated) | - | - | - | - | - | -
COc1ccc(C(=O)C2(C(=O)NC3CCCC3)CC(c3ccccc3C(F)(F)F)=NO2)cc1 (configuration not stated) | . | . | - | . | . | -
O=C1OCCC1Sc1nc(-c2ccccc2)cs1 (configuration not stated) | - | - | 72.5 | - | - | -
O=C1OCCC1Sc1nnnn1-c1ccc(Cl)cc1 (configuration not stated) | - | - | 65.2 | - | - | -
Cc1ccc2nc(-c3ccccc3)cn2c1 | 38.7 | - | - | - | - | -
C#CCOCCOCCOCCNc1nc(N2CCN(C(=O)CCCCCCCCCCNC(=O)[C@H](CCCCN)n3cc(C[C@@H](C)CC)nn3)CC2)nc(N2CCN(C(=O)CCCCCCCCCCNC(=O)[C@H](CCCN=C(N)N)n3cc(C[C@@H](C)CC)nn3)CC2)n1 | - | 73.3 | . | . | 34.0 | .
O=C(O)CCn1c(CO)nc2ccccc21 | - | - | - | - | - | -
CC(C(=O)NC1CCCC1)n1c(C2CCCC2)nc2ccccc21 (configuration not stated) | - | - | - | . | . | -
CC(C)Cn1c(=O)cc(N2CCN(c3cccc(C(F)(F)F)c3)CC2)[nH]c1=O | . | . | - | . | . | -
CCc1c(-c2cccc(F)c2)ncn1CCc1ccccc1OC | . | . | - | . | . | -
COc1cccc(C2CC3(CC(C)(C)NC(=S)N3)Oc3cc(O)ccc32)c1 (configuration not stated) | - | - | 55.8 | - | - | -
CCOc1ccc(-n2c(SCC(=O)Nc3cc(C)on3)nc3c([nH]c4ccccc43)c2=O)cc1 | - | - | 71.5 | - | - | -
COc1ccc(Cn2c(N)c(C#N)c3nc4ccccc4nc32)cc1OC | 38.5 | - | - | - | - | -

Assay outcomes deposited in PubChem BioAssay by several laboratories.
